# According to paper PMC7862700, “An all-to-all approach to the identification of sequence-specific readers for epigenetic DNA modifications on cytosine”:
# Legend:
# Test in all cases: DAPPL (digital affinity profiling via proximity ligation, sequencing); 10 mM Tris-HCl pH 7.5, 50 mM NaCl, 1 mM DTT, 4% glycerol, room temperature, 30 min; GST-TFs on glutathione beads, 16-mer random dsDNA library, 0.1% formaldehyde crosslink after washing; high values mean tight binding
# [1] = biological target: T1, FLI1 (Homo sapiens, UniProt Q01543 1-452); settings: protein: recombinant; tags: N-terminal GST; dsDNA, one strand shown
# T1 sequence: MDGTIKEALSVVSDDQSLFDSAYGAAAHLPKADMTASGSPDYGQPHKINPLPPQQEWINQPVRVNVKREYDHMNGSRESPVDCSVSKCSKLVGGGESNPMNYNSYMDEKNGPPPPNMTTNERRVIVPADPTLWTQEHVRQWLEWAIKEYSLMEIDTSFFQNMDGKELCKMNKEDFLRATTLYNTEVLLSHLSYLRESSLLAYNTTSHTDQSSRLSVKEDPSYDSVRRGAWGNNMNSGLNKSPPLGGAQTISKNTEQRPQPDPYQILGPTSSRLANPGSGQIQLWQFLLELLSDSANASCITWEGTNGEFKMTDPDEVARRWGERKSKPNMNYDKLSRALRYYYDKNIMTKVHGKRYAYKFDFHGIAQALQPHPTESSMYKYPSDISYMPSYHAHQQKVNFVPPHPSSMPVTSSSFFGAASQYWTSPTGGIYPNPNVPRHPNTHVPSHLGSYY
# Method in brief: (§1)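 Human transcription factors were made in yeast as GST fusions, captured on glutathione beads and barcoded with DNA. With a tag-only sample included, the pool was incubated with 200 nmole of a random double-stranded 16-mer DNA library in Tris/NaCl/DTT/glycerol buffer at room temperature for 30 min, then crosslinked with 0.1% formaldehyde after washing, ligated by proximity, amplified and sequenced. For binding signal, each hexamer's read frequency for a factor is divided by its frequency for the tag-only sample.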
# [2] = biological target: T2, ELK1 (Homo sapiens, UniProt P19419 1-428); settings: protein: recombinant; tags: N-terminal GST; dsDNA, one strand shown
# T2 sequence: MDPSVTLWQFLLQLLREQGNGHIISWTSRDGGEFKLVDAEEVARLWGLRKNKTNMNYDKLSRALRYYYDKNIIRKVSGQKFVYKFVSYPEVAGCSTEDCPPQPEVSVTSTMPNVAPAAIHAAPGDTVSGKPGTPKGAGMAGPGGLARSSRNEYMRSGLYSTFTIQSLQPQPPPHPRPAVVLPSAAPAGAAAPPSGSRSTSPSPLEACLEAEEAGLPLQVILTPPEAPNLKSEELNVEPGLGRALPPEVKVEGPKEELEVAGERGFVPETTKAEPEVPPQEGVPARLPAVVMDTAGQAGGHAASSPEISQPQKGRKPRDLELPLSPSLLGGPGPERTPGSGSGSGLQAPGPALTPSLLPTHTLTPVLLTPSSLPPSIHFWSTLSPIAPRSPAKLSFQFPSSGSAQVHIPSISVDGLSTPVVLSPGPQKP
# Method in brief: as §1
# [3] = biological target: T3, GABPA (Homo sapiens, UniProt Q06546 1-454); settings: protein: recombinant; tags: N-terminal GST; dsDNA, one strand shown
# T3 sequence: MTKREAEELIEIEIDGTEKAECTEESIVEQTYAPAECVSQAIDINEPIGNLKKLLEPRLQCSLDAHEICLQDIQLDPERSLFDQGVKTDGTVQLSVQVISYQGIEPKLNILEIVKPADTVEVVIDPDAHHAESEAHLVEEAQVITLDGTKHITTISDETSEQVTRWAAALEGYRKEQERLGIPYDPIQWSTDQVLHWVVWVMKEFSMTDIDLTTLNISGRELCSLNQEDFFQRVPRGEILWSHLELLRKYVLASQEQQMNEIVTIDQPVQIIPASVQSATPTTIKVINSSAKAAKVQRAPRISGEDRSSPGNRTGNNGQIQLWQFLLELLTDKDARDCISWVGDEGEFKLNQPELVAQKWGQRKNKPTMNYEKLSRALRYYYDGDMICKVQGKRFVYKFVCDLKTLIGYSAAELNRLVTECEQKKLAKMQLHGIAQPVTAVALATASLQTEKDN
# Method in brief: as §1
# [4] = biological target: T4, ERG (Homo sapiens, UniProt P11308 1-479); settings: protein: recombinant; tags: N-terminal GST; dsDNA, one strand shown
# T4 sequence: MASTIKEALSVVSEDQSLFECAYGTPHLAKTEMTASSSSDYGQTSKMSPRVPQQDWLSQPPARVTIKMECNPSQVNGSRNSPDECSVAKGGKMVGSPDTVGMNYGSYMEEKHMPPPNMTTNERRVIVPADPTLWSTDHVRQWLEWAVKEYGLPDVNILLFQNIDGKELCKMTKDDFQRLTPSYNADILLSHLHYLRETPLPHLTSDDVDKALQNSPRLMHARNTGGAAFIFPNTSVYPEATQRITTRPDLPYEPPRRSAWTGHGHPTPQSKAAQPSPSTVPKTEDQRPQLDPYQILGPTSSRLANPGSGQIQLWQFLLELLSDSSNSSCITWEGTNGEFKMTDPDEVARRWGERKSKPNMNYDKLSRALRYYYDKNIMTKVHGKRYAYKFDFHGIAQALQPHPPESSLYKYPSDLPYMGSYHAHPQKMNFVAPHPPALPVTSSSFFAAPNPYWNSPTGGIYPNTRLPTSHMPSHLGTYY
# Method in brief: as §1
# [5] = biological target: ELF1 (Homo sapiens, UniProt P32519 1-619); settings: protein: recombinant; tags: N-terminal GST; dsDNA, one strand shown
# Method in brief: as §1
# [6] = biological target: T5, EHF (Homo sapiens, UniProt Q9NZC4 1-300); settings: protein: recombinant; tags: N-terminal GST; dsDNA, one strand shown
# T5 sequence: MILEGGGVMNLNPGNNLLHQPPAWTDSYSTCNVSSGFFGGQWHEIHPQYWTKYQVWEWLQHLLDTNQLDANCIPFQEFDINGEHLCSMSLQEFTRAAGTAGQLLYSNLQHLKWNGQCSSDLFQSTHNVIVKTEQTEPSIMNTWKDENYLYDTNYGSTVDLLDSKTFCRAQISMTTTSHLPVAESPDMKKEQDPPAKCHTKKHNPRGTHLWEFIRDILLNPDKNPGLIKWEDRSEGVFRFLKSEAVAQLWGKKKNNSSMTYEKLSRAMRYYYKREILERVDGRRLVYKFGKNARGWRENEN
# Method in brief: as §1
# [7] = biological target: SPI1 (Homo sapiens, UniProt P17947 1-270); settings: protein: recombinant; tags: N-terminal GST; dsDNA, one strand shown
# Method in brief: as §1
# [8] = biological target: SPIB (Homo sapiens, UniProt Q01892 1-262); settings: protein: recombinant; tags: N-terminal GST; dsDNA, one strand shown
# Method in brief: as §1
# [9] = biological target: T6, ELK3 (Homo sapiens, UniProt P41970 1-407); settings: protein: recombinant; tags: N-terminal GST; dsDNA, one strand shown
# T6 sequence: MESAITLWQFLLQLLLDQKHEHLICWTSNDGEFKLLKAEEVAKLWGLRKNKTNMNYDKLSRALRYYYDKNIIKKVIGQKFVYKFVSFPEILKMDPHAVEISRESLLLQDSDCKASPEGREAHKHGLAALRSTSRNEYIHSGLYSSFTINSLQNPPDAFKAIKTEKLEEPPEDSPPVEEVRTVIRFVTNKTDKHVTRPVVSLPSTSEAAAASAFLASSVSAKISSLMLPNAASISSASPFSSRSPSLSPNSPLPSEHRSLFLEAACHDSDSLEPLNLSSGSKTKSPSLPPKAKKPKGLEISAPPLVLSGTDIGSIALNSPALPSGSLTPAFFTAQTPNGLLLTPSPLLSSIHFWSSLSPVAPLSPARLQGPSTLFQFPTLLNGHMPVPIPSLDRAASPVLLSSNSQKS
# Method in brief: as §1
# [10] = biological target: T7, FEV (Homo sapiens, UniProt Q99581 1-238); settings: protein: recombinant; tags: N-terminal GST; dsDNA, one strand shown
# T7 sequence: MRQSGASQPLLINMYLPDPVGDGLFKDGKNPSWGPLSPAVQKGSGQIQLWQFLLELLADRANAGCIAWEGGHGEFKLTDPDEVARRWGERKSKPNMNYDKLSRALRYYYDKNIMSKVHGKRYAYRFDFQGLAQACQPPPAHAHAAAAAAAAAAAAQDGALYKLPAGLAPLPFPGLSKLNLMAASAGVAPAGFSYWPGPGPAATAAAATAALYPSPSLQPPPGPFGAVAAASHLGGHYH
# Method in brief: as §1
# [11] = biological target: ETV5 (Homo sapiens, UniProt P41161 1-510); settings: protein: recombinant; tags: N-terminal GST; dsDNA, one strand shown
# Method in brief: as §1
# [12] = biological target: HSF1 (Homo sapiens, UniProt Q00613 1-529); settings: protein: recombinant; tags: N-terminal GST; chain copies: 3; dsDNA, one strand shown
# Method in brief: as §1
# [13] = biological target: T8, SPIC (Homo sapiens, UniProt Q8N5J4 1-248); settings: protein: recombinant; tags: N-terminal GST; dsDNA, one strand shown
# T8 sequence: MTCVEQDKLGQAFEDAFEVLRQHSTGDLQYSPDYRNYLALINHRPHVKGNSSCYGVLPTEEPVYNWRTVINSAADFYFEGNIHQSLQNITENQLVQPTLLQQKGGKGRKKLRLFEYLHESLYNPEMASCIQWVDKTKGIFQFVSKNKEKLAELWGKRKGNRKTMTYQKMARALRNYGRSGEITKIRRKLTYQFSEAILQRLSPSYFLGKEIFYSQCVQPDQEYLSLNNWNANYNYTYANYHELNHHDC
# Method in brief: as §1
# [14] = biological target: ELF4 (Homo sapiens, UniProt Q99607 1-663); settings: protein: recombinant; tags: N-terminal GST; dsDNA, one strand shown
# Method in brief: as §1
# [15] = biological target: T9, ELK4 (Homo sapiens, UniProt P28324-2 1-405); settings: protein: recombinant; tags: N-terminal GST; dsDNA, one strand shown
# T9 sequence: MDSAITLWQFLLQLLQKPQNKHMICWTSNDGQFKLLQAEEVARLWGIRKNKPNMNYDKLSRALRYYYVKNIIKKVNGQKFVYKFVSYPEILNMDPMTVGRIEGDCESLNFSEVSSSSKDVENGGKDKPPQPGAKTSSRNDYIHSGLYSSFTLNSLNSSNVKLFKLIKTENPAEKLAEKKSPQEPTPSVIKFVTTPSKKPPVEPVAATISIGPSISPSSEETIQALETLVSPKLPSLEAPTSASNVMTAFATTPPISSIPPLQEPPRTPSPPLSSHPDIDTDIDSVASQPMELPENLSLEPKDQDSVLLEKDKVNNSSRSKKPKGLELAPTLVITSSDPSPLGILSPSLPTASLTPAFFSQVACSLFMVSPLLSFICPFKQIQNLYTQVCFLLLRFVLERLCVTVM
# Method in brief: as §1
# [16] = biological target: T10, ETV2 (Homo sapiens, UniProt O00321 1-342); settings: protein: recombinant; tags: N-terminal GST; dsDNA, one strand shown
# T10 sequence: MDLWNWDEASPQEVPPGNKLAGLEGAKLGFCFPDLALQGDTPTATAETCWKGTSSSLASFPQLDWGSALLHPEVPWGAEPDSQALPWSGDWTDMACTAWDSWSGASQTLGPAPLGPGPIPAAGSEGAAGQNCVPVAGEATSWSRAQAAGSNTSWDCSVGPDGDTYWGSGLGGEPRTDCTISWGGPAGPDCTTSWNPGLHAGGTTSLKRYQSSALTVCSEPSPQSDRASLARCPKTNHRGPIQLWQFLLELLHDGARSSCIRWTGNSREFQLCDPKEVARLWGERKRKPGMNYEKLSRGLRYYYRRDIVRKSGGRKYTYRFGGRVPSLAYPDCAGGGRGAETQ
# Method in brief: as §1
# [17] = biological target: T11, ELF3 (Homo sapiens, UniProt P78545 1-371); settings: protein: recombinant; tags: N-terminal GST; dsDNA, one strand shown
# T11 sequence: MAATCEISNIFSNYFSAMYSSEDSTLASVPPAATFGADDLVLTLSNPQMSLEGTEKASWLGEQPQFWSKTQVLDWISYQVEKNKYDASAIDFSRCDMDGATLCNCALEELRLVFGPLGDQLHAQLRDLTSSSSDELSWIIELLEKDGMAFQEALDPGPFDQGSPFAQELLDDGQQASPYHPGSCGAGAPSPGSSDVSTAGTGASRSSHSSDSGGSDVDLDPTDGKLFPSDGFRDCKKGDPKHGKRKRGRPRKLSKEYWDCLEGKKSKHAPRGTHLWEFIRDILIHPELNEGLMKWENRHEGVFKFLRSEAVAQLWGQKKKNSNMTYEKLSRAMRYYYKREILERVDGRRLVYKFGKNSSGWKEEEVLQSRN
# Method in brief: as §1
# [18] = biological target: CRX (Homo sapiens, UniProt O43186 1-299); settings: protein: recombinant; tags: N-terminal GST; dsDNA, one strand shown
# Method in brief: as §1
# [19] = biological target: ETV1 (Homo sapiens, UniProt P50549 1-477); settings: protein: recombinant; tags: N-terminal GST; dsDNA, one strand shown
# Method in brief: as §1
# Sequence of SPIB (Q01892 whole entry): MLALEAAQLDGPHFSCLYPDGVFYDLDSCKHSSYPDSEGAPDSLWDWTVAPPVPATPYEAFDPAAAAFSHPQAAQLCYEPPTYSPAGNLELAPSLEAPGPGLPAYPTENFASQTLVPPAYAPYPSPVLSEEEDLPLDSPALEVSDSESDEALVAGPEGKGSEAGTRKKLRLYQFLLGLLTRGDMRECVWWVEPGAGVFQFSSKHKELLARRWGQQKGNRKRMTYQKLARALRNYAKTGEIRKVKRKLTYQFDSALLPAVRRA
# Sequence of ELF4 (Q99607 whole entry): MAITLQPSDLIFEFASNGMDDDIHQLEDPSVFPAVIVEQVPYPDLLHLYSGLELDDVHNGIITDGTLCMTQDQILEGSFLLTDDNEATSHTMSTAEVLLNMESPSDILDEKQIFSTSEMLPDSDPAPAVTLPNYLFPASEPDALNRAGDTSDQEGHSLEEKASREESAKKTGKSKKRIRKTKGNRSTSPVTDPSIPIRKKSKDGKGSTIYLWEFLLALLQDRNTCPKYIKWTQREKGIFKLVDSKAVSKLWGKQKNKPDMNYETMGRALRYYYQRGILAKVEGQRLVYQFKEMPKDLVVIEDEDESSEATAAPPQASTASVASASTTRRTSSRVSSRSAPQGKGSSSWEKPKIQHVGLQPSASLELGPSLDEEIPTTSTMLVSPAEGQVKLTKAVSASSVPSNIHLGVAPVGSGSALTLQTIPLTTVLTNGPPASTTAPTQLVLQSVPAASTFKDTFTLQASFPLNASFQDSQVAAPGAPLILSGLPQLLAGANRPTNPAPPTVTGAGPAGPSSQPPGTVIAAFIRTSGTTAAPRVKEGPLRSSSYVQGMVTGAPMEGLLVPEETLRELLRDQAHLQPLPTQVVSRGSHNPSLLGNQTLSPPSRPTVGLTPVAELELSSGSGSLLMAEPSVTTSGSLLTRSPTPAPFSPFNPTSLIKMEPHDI
# Sequence of ELF1 (P32519 whole entry): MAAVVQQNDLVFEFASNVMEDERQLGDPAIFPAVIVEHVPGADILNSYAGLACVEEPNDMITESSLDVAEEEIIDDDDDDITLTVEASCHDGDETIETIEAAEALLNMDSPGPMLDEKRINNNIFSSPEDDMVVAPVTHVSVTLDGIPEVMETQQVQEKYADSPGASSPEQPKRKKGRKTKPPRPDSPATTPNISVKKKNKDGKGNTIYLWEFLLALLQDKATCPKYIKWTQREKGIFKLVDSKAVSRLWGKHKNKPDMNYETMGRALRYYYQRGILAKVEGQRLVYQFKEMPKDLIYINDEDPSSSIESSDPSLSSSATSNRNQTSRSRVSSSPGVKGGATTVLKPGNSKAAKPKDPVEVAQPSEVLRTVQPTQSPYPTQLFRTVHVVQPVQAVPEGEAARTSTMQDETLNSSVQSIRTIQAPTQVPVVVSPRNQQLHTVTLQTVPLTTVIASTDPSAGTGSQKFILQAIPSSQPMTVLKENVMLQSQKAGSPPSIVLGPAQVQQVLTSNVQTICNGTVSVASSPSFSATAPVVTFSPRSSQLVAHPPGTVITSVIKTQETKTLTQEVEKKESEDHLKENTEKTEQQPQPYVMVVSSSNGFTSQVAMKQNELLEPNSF
# Sequence of HSF1 (Q00613 whole entry): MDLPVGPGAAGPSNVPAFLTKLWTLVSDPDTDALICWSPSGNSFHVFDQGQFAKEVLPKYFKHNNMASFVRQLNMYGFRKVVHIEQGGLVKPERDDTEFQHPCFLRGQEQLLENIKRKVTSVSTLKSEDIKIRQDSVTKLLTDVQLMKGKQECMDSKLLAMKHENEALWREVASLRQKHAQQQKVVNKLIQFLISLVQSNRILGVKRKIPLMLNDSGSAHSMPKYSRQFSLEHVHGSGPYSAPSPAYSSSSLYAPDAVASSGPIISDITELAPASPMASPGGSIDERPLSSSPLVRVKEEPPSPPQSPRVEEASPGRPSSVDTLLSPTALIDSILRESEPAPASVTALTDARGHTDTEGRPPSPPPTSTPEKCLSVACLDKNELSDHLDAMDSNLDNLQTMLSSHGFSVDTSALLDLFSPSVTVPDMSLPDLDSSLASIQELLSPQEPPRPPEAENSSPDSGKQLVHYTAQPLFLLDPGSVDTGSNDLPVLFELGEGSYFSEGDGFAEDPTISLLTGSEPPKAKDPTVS
# Sequence of ETV1 (P50549 whole entry): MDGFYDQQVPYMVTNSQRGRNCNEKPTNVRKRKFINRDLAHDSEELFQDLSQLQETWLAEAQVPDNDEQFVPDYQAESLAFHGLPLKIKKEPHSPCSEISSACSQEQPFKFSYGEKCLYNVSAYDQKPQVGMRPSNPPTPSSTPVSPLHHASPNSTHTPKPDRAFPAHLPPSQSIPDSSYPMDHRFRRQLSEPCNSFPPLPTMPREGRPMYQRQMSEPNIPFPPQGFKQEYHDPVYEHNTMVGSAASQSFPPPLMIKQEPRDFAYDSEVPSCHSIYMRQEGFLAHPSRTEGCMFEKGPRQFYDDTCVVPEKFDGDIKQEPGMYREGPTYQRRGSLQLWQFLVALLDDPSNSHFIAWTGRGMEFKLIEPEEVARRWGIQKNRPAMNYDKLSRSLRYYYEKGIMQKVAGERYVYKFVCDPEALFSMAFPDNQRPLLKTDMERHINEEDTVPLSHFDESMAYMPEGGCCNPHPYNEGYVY
# Sequence of ETV5 (P41161 whole entry): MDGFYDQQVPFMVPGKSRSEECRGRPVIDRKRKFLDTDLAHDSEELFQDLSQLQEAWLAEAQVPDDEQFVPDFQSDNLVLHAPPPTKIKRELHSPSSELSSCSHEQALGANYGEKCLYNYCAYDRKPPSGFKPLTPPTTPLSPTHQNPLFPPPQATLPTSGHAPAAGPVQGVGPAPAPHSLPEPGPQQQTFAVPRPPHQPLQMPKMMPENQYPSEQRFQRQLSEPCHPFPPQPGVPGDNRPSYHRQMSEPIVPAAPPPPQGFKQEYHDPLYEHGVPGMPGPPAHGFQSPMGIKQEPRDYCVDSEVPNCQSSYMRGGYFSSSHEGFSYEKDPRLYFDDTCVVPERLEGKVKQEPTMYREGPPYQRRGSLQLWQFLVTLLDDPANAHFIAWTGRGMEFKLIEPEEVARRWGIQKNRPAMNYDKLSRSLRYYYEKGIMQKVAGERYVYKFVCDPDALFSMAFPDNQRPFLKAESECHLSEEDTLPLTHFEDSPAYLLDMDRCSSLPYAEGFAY
# Sequence of CRX (O43186 whole entry): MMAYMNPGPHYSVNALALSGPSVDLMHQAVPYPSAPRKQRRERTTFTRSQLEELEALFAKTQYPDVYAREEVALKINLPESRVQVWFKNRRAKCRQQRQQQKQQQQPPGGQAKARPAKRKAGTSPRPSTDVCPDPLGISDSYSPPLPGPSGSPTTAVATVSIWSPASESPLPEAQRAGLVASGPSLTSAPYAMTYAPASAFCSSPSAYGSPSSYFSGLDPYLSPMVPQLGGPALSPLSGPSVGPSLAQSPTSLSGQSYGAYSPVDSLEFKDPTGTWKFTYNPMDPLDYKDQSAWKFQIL
sequence,measurement,setting,value
TCAATA,binding signal,[1],"1.21 fold enrichment (6-mer frequency, TF over GST control)"
same,binding signal,[2],"1.17 fold enrichment (6-mer frequency, TF over GST control)"
same,binding signal,[3],"1.24 fold enrichment (6-mer frequency, TF over GST control)"
same,binding signal,[4],"1.14 fold enrichment (6-mer frequency, TF over GST control)"
same,binding signal,[5],"1.17 fold enrichment (6-mer frequency, TF over GST control)"
same,binding signal,[6],"1.14 fold enrichment (6-mer frequency, TF over GST control)"
same,binding signal,[7],"1.23 fold enrichment (6-mer frequency, TF over GST control)"
same,binding signal,[8],"1.06 fold enrichment (6-mer frequency, TF over GST control)"
same,binding signal,[9],"1.2 fold enrichment (6-mer frequency, TF over GST control)"
same,binding signal,[10],"1.15 fold enrichment (6-mer frequency, TF over GST control)"
same,binding signal,[11],"1.21 fold enrichment (6-mer frequency, TF over GST control)"
same,binding signal,[12],"1.18 fold enrichment (6-mer frequency, TF over GST control)"
same,binding signal,[13],"1.06 fold enrichment (6-mer frequency, TF over GST control)"
same,binding signal,[14],"1.17 fold enrichment (6-mer frequency, TF over GST control)"
same,binding signal,[15],"1.29 fold enrichment (6-mer frequency, TF over GST control)"
same,binding signal,[16],"1.26 fold enrichment (6-mer frequency, TF over GST control)"
same,binding signal,[17],"1.23 fold enrichment (6-mer frequency, TF over GST control)"
same,binding signal,[18],"1.34 fold enrichment (6-mer frequency, TF over GST control)"
same,binding signal,[19],"1.24 fold enrichment (6-mer frequency, TF over GST control)"
